{"source": "PubChem BioAssay AID485314", "about": "(National Center for Advancing Translational Sciences (NCATS), 2010)", "note": "Values joined by “and” are separate entries in the source; they are usually repeats but may differ in a detail not shown here. Equal entries are not always repeated. The whole screen tested about 340,000 compounds, of which about 4,500 (1.3%) were called active. Roughly 5% stayed inconclusive and do not appear here. For the sample, actives were picked, then their nearest neighbours and some compounds at random. Unmarked numbers belong to inactive results. Calls come from the whole dose curve; as a rule, active = well fitted inhibition curve with a large enough effect; inconclusive = small, poorly fitted or top-dose-only effect, or another doubt; inactive = no such curve, though single readings can be large or run the other way. % is set by controls: 0 for no effect and ±100 for the full control effect; potency is the fitted concentration of half-maximal effect."}
{"biological_target": "DNA polymerase beta (Homo sapiens) (UniProt P06746)", "experiment": "qHTS Assay for Inhibitors of DNA Polymerase Beta", "conditions": "Pol beta primer extension/strand displacement, fluorescence kinetic; series mostly up to 114 µM; activity change, negative = inhibition: at the top concentration", "summary_of_the_method": "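Pol beta (10 nM) was preincubated with compound for 15 min at room temperature. The reaction was then started with 50 nM substrate and read immediately and after a further 10 min at room temperature.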", "units": {"activity change, negative = inhibition": "%"}}
{"molecule": "CCC(Sc1nnc(-c2ccc(OC)cc2)c(-c2ccc(OC)cc2)n1)C(=O)NC1CCCCC1", "note": "(stereo unspecified)", "activity change, negative = inhibition": 1.49}
{"molecule": "CC1CCN(S(=O)(=O)c2ccc3c(ccn3CCC(=O)NCc3ccc(N(C)C)cc3)c2)CC1", "activity change, negative = inhibition": -2.55}
{"molecule": "CC1CCC2(CC1)N=C(c1ccccc1)C(=O)N2CC(=O)Nc1ccc(F)c(Cl)c1", "note": "(stereo unspecified)", "activity change, negative = inhibition": 8.62}
{"molecule": "O=C(COC(=O)c1cc(S(=O)(=O)N2CCCCC2)ccc1Cl)NCc1ccco1", "activity change, negative = inhibition": 1.64}
{"molecule": "COCCNC(=O)c1ccc2c(c1)N(Cc1cccc(Cl)c1)C(=O)c1ccccc1S2(=O)=O", "activity change, negative = inhibition": -11.6}
{"molecule": "COCCCNc1nc2c(-c3cccc(C)c3)nnn2c2ccc(Cl)cc12", "Potency": "35.5 µM (active)"}
{"molecule": "CCOc1ccc(NC(=O)C2CCN(C(=O)N3CCOc4ccccc43)CC2)cc1", "activity change, negative = inhibition": 10.2}
{"molecule": "CCN(CCCNC(=O)c1cc(Nc2ccc(OC)cc2)nc2ccccc12)c1cccc(C)c1", "activity change, negative = inhibition": 30.8}
{"molecule": "CCOc1cccc(CC(=O)N2CCc3c([nH]c4ccccc34)C2c2ccc(OC)cc2)c1OCC", "note": "(stereo unspecified)", "activity change, negative = inhibition": -16.3}
{"molecule": "COc1ccc(N2CCN(S(=O)(=O)c3ccc(-c4coc(C)n4)cc3)CC2)cc1", "Potency": "31.6 µM (active)"}
{"molecule": "CCOc1ccc(N(C)S(=O)(=O)c2cc(-c3cnc(C)o3)ccc2OC)cc1", "activity change, negative = inhibition": 3.9}
{"molecule": "COCCNC(=O)CSc1nc(-c2ccccc2)[nH]c1-c1ccc(C)cc1", "activity change, negative = inhibition": 5.82}
{"molecule": "COc1cc(OC)c(OC)cc1/C=C/c1nc2ccccc2c(=O)n1-c1ccc(Br)c(C)c1", "activity change, negative = inhibition": 22.7}
{"molecule": "COc1cc(/C=C2/C(=O)NN(c3ccc(F)cc3)C2=O)cc([N+](=O)[O-])c1O", "activity change, negative = inhibition": -29.4}
{"molecule": "O=c1[nH]c(N2CCOCC2)nc2ccccc12", "activity change, negative = inhibition": -8.66}
{"molecule": "CCCOc1ccc(-c2cccc(NS(=O)(=O)c3ccccc3)c2)nn1", "activity change, negative = inhibition": 0.493}
{"molecule": "CCOC(=O)c1ccc(-c2ccc(/C=C(\\C#N)C(=O)Nc3ccc(C)cc3)o2)cc1", "activity change, negative = inhibition": 9.25}
{"molecule": "CCc1ccc(N(CC)C(=O)CCn2cnc3onc(-c4ccc(F)cc4)c3c2=O)cc1", "activity change, negative = inhibition": 11.9}
{"molecule": "CCOC(=O)C(Cc1ccccc1)NC(=O)CCC(=O)c1ccc(OC)cc1", "note": "(stereo unspecified)", "activity change, negative = inhibition": 4.15}
{"molecule": "Cc1cccc(C(=O)NCCc2nc3ccccc3n2Cc2ccccc2Cl)c1", "activity change, negative = inhibition": 6.4}
{"molecule": "O=C(/C=C/c1cn(CC(O)CN2CCc3ccccc32)c2ccccc12)c1ccc(Br)cc1", "note": "(stereo unspecified)", "activity change, negative = inhibition": 36.6}
{"molecule": "CC(=O)c1sc2nc(SCC(=O)N3CCCCC3)[nH]c(=O)c2c1C", "activity change, negative = inhibition": -27}
{"molecule": "Cc1cc(C(=O)OCC(=O)N2c3ccccc3NC(=O)C2(C)C)c(C)n1-c1ccccc1", "activity change, negative = inhibition": -0.675}
{"molecule": "CCS(=O)(=O)C1=NSC2=NC(=O)/C(=C\\c3ccc(OS(=O)(=O)c4ccccc4)cc3)C(=N)N21", "activity change, negative = inhibition": 0.694}
{"molecule": "COc1ccccc1CN1CCC(CNC(=O)c2cnn(-c3cccc(Cl)c3)c2C2CCN(C(=O)OC(C)(C)C)CC2)CC1", "activity change, negative = inhibition": -17.3}
{"molecule": "O=C(CC(c1ccccc1)c1cc(Cl)ccc1O)NCCN1CCOCC1", "note": "(stereo unspecified)", "activity change, negative = inhibition": 4.17}
{"molecule": "O=S(=O)(NCC1OCCc2ccccc21)c1ccccc1", "note": "(stereo unspecified)", "activity change, negative = inhibition": -16.7}
{"molecule": "COc1ccc(NC(=O)CSc2nc(N)c(-c3ccccc3)c(=O)[nH]2)cc1", "activity change, negative = inhibition": 17.3}
{"molecule": "CCN(CCCNC(=O)c1cc2c(=O)n(CC)c3ccccc3c2s1)Cc1ccccc1", "activity change, negative = inhibition": 33.1}
{"molecule": "O=C(OCN1C(=O)c2ccccc2C1=O)/C(=C\\c1ccco1)NC(=O)c1ccccc1", "activity change, negative = inhibition": 17.1}
{"molecule": "CCOC(=O)c1sc2nc(CSCC(=O)OCc3ccc(C(=O)OC)o3)[nH]c(=O)c2c1C", "activity change, negative = inhibition": -0.296}
{"molecule": "COc1ccc(N2CCN(S(=O)(=O)CCNC(=O)C(c3ccccc3)c3ccccc3)CC2)cc1", "activity change, negative = inhibition": -0.733}
{"molecule": "COc1ccc(-c2nc3ccc(C(=O)NCc4ccc(C)cc4)cc3nc2-c2ccc(OC)cc2)cc1", "activity change, negative = inhibition": -29.7}
{"molecule": "CCN1/C(=C/c2ccc3ccc(C)cc3[n+]2CC)Sc2ccccc21", "Potency": "31.6 µM (active)"}
{"molecule": "Cc1ccc(C(=O)NC(C)c2ccccc2)cc1Br", "note": "(stereo unspecified)", "activity change, negative = inhibition": -3.8}
{"molecule": "COc1ccc(CNC(=O)c2nnn(CC(=O)Nc3cc(C)cc(C)c3)c2N)cc1", "Potency": "10 µM (active)"}
{"molecule": "COc1ccc(S(=O)(=O)n2nc(C)c(S(=O)(=O)N3CCCCCC3)c2C)cc1", "activity change, negative = inhibition": -16.8}
{"molecule": "CN(C)[C@@H]1C(=O)C(C(N)=O)=C(O)[C@@]2(O)C(=O)C3=C(O)c4c(O)ccc(Cl)c4[C@@H](O)[C@H]3C[C@@H]12", "Potency": "8.91 µM (active)"}
{"molecule": "COCCN1C=C2C(=O)C(C)(OC(=O)C3CCCC3)C(=O)C=C2C=C1c1ccsc1", "note": "(stereo unspecified)", "activity change, negative = inhibition": 0.629}
{"molecule": "Cc1ccc(CSc2nc3cccnc3n2Cc2ccc(C(=O)NC3CC3)cc2)cc1", "activity change, negative = inhibition": 0.704}
{"molecule": "O=C(N/N=C/c1ccccn1)c1ccc(S(=O)(=O)N2CCCCCC2)cc1", "Potency": "20 µM (active)"}
{"molecule": "CN(C(=O)c1ccc2c(c1)N(Cc1cccc(Cl)c1)C(=O)c1ccccc1S2=O)C1CCCCC1", "note": "(stereo unspecified)", "activity change, negative = inhibition": 4.04}
{"molecule": "Cc1nn(-c2ccc(F)cc2)c(-n2cccc2)c1C(=O)N1CCN(c2ccccc2)CC1", "activity change, negative = inhibition": -8.92}
{"molecule": "Cc1ccc(NC(=O)CSc2nc3c([nH]c4ccccc43)c(=O)n2-c2ccccc2)cc1Cl", "activity change, negative = inhibition": 3.88}
{"molecule": "O=C(Nc1cccc(Cl)c1)c1csnn1", "activity change, negative = inhibition": -3.01}
{"molecule": "C#CC(C)(CC)NC(=O)Cn1nnc(-c2ccc(OCc3c(F)cccc3Cl)cc2)n1", "note": "(stereo unspecified)", "activity change, negative = inhibition": -7.54}
{"molecule": "CCOc1ccc(-n2c(O)c(/C=N/Nc3nc(C)cc(C)n3)c3ccccc3c2=O)cc1", "activity change, negative = inhibition": -19.5}
{"molecule": "Cc1ccc(N2NC(=O)/C(=C/C=C/c3ccco3)C2=O)cc1C", "Potency": "35.5 µM (active)"}
{"molecule": "Cc1ccc(NC(=O)c2nc(S(=O)(=O)Cc3cccc(C)c3)ncc2Cl)cc1", "activity change, negative = inhibition": 16.3}
{"molecule": "Cc1ccccc1NC(=O)CN1C(=O)C(C)(C)c2ccccc21", "activity change, negative = inhibition": -11}
{"molecule": "NC(=O)c1c(NC(=O)CSc2nnc(-c3ccco3)n2N)sc2c1CCCC2", "Potency": "39.8 µM (active)"}
{"molecule": "S=C(NCc1ccc2c(c1)OCO2)NCc1ccco1", "activity change, negative = inhibition": 1.93}
{"molecule": "COc1ccccc1-c1cc2nc(C)c(CCC(=O)O)c(C)n2n1", "activity change, negative = inhibition": 7.49}
{"molecule": "Cc1ccc(NC(=O)CSc2nc(CSc3ccc(C)cc3)cc(=O)[nH]2)cc1", "activity change, negative = inhibition": 0.354}
{"molecule": "Cc1nc2ccc(C(=O)N/N=C/c3ccc(O)cc3)cc2[nH]1", "Potency": "17.8 µM (active)"}
{"molecule": "COc1ccc(-c2nc3sc(CCNC(=O)C(C)(C)C)c(C)n3n2)cc1", "activity change, negative = inhibition": 13.6}
{"molecule": "CC(=O)NC1C(Oc2ccc(C)cc2)OC2COC(c3ccco3)OC2C1O", "note": "(stereo unspecified)", "activity change, negative = inhibition": -3.84}
{"molecule": "CC(C)c1ccc2c(c1)c(SC(C)(C)C)c(CC(C)(C)C(=O)O)n2Cc1ccc(Cl)cc1", "Potency": "50.1 µM (active) and 31.6 µM (active)"}
{"molecule": "CSc1ccc(CCNC(=O)c2cnn(-c3ccccc3)c2-n2cccc2)cc1", "activity change, negative = inhibition": -27.9}
{"molecule": "CCOC(=O)C1CCN(c2ncnc3c2c(-c2ccccc2)cn3-c2cccc(C)c2)CC1", "activity change, negative = inhibition": 29.8}
{"molecule": "COC(=O)c1ccccc1NC(=O)C1CCN(C(=O)N2CCOc3ccccc32)CC1", "Potency": "89.1 µM (active)"}
{"molecule": "Cc1cc(C)c(OCC(=O)N/N=C/c2ccco2)c(C)c1", "activity change, negative = inhibition": 3.54}
{"molecule": "CCOc1ccc(NC(=O)c2c(NC(=O)Cc3ccccc3)sc3c2CCCCC3)cc1", "activity change, negative = inhibition": 25.9}
{"molecule": "Cc1cccc(NC(=O)CN(c2ccc(C(C)C)cc2)S(=O)(=O)c2c(C)nn(C)c2C)c1C", "activity change, negative = inhibition": 36.1}
{"molecule": "CCC(C)NC(=O)CSC1=Nc2ccccc2C2=NC(CCC(=O)NCc3ccco3)C(=O)N12", "note": "(stereo unspecified)", "activity change, negative = inhibition": 11.3}
{"molecule": "O=C(Nc1ccc2nc(SCC(=O)N3CCCc4ccccc43)sc2c1)c1ccc(F)cc1", "activity change, negative = inhibition": 13.6}
{"molecule": "Cc1cccc(N2CCN(S(=O)(=O)c3ccc(-c4cc(C)no4)s3)CC2C)c1", "note": "(stereo unspecified)", "activity change, negative = inhibition": 0.87}
{"molecule": "Cc1nc2c(c(=O)n1Cc1ccco1)c1nc3ccccc3nc1n2Cc1ccccc1", "Potency": "20 µM (active)"}
{"molecule": "COc1cc(OC)cc(-c2nnc(SCC(=O)Nc3ccc(C(=O)O)cc3)s2)c1", "activity change, negative = inhibition": 0.87}
{"molecule": "CC(C)c1ccc(NS(=O)(=O)c2ccc3[nH]cc(C(=O)NC4CCCC4)c(=O)c3c2)cc1", "Potency": "20 µM (active)"}
{"molecule": "Cc1ccc(S(=O)(=O)N2CCCc3cc(NS(=O)(=O)c4cc(C)ccc4C)ccc32)cc1", "activity change, negative = inhibition": 8.08}
{"molecule": "CN(c1ccccc1)S(=O)(=O)c1ccc(Cl)c(C(=O)OCC(=O)NCc2ccco2)c1", "activity change, negative = inhibition": -98.4}
{"molecule": "O=C(NC1CCCCC1)C1CCCN(S(=O)(=O)c2cccs2)C1", "note": "(stereo unspecified)", "activity change, negative = inhibition": 0.533}
{"molecule": "O=C(c1ccc(O)cc1)c1ccc(C(=O)O)c(C(=O)O)c1", "Potency": "35.5 µM (active)"}
{"molecule": "Cc1ccc2cc(CN(c3ccc(C)c(C)c3)S(C)(=O)=O)c(=O)[nH]c2c1", "activity change, negative = inhibition": -21.3}
{"molecule": "COc1ccc(C2Sc3ccccc3NC3=C2C(=O)c2ccccc23)c(OC)c1OC", "note": "(stereo unspecified)", "activity change, negative = inhibition": -10.1}
